# Values joined by “and” are separate entries in the source; they are usually repeats but may differ in a detail not shown here. Equal entries are not always repeated. ± gives the standard deviation of the averaged measurements. In all, about 2,900 compounds were measured (“IRF Lucia reporter activity, fold change vs agonist alone”: median about 0.9, highest 2% from about 2.8 on). Many of the other results were omitted from the sample, so the highest values are more common in it than they were.
# Columns and labels:
# [1] = tested on: RAW-Dual; assay: IRF Lucia reporter activity, fold change vs agonist alone; cytotoxicity flag (confluency mask): not cytotoxic; higher = enhanced IRF activity
# Outline: (§1)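 Reporter activity is given as fold change relative to agonist-alone wells. To measure it, 50 nL of library stock was pin-tooled onto RAW-Dual macrophages (50,000 cells/well, DMEM, 384-well plates), a PRR agonist followed 1 h later, and cells stayed at 37 °C, 5% CO2. Twenty hours on, supernatant was assayed for IRF (QuantiLuc luminescence) and NF-κB (QuantiBlue, 620 nm absorbance), and wells under 70% of agonist-control IncuCyte confluency in both mask sets were marked cytotoxic.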
# [2] = tested on: RAW-Dual; assay: IRF Lucia reporter activity, fold change vs agonist alone; cytotoxicity flag (confluency mask): cytotoxic (confluency <70% of control); higher = enhanced IRF activity
# Outline: as §1
# [3] = tested on: RAW-Dual; assay: IRF Lucia reporter activity, fold change vs agonist alone; higher = enhanced IRF activity; conditions: library stock concentration (final ~1000-fold dilution): 10 mM, agonist: MPLA (TLR4) […]
# Outline: as §1
# [4] = agonist: 3'3'-cGAMP (STING) 10 ug/mL
# [5] = cytotoxicity flag (confluency mask): not cytotoxic
# [6] = cytotoxicity flag (confluency mask): cytotoxic (confluency <70% of control)
structure (smiles),measurement,setting,value
COc1cc(C(=O)O)ccc1NC(=O)C1NC(CC(C)(C)C)C(C#N)(c2ccc(Cl)cc2F)C1c1cccc(Cl)c1F (stereo unspecified) (library stock concentration (final ~1000-fold dilution): 10 mM),IRF Lucia reporter activity,[1]; [4],0.62
same,IRF Lucia reporter activity,[1]; agonist: LPS (TLR4) 0.1 ug/mL,0.186
CC(C)(C)CC1NC(C(=O)NC2CCC(O)CC2)C(c2cccc(Cl)c2F)C12C(=O)Nc1cc(Cl)ccc12 (stereo unspecified) (library stock concentration (final ~1000-fold dilution): 10 mM),IRF Lucia reporter activity,[2]; [4],0.342
same,IRF Lucia reporter activity,[2]; agonist: LPS (TLR4) 0.1 ug/mL,3.33
COc1cc(C(=O)O)ccc1NC(=O)C1NC(CC(C)(C)C)C(C#N)(c2ccc(Cl)cc2F)C1c1cccc(Cl)c1F (stereo unspecified),IRF Lucia reporter activity,[3]; [5],0.67
O=c1cc(-c2ccccc2)oc2cc(OC3OC(CO)C(O)C(O)C3O)c(O)c(O)c12 (stereo unspecified) (library stock concentration (final ~1000-fold dilution): 10 mM),IRF Lucia reporter activity,[1]; [4],0.862
same,IRF Lucia reporter activity,[1]; agonist: LPS (TLR4) 0.1 ug/mL,0.849
CC(Nc1ncnc2[nH]cnc12)c1cc2cccc(Cl)c2c(=O)n1-c1ccccc1 (stereo unspecified),IRF Lucia reporter activity,[3]; [5],1.42
CC(NC(=O)c1c(N)nn2cccnc12)c1cc2cccc(C#Cc3cnn(C)c3)c2c(=O)n1-c1ccccc1 (stereo unspecified) (library stock concentration (final ~1000-fold dilution): 10 mM),IRF Lucia reporter activity,[1]; [4],0.813
same,IRF Lucia reporter activity,[1]; agonist: LPS (TLR4) 0.1 ug/mL,1.14
CC(Nc1ncnc(N)c1C#N)c1cc2cccc(-c3ccc(=O)n(C)c3)c2c(=O)n1C(C)C (stereo unspecified),IRF Lucia reporter activity,[3]; [5],7.07
CC(Nc1ncnc(N)c1C#N)c1cc2cccc(-c3ccc(=O)n(C)c3)c2c(=O)n1C(C)C (stereo unspecified) (library stock concentration (final ~1000-fold dilution): 10 mM),IRF Lucia reporter activity,[1]; [4],1.14
same,IRF Lucia reporter activity,[1]; agonist: LPS (TLR4) 0.1 ug/mL,8.45
CC(Nc1ncnc2[nH]cnc12)c1cc2cccc(Cl)c2c(=O)n1-c1ccccc1 (stereo unspecified) (library stock concentration (final ~1000-fold dilution): 10 mM),IRF Lucia reporter activity,[1]; [4],0.659
same,IRF Lucia reporter activity,[1]; agonist: LPS (TLR4) 0.1 ug/mL,0.799
Cl.Fc1ccc(C2CCNCC2COc2ccc3c(c2)OCO3)cc1 (stereo unspecified) (library stock concentration (final ~1000-fold dilution): 10 mM),IRF Lucia reporter activity,[1]; [4],0.928
same,IRF Lucia reporter activity,[1]; agonist: LPS (TLR4) 0.1 ug/mL,1.02
Cl.Fc1ccc(C2CCNCC2COc2ccc3c(c2)OCO3)cc1 (stereo unspecified),IRF Lucia reporter activity,[3]; [5],1.35
OCC1=CC(O)C2C=COC(OC3OC(CO)C(O)C(O)C3O)C12 (stereo unspecified) (library stock concentration (final ~1000-fold dilution): 10 mM),IRF Lucia reporter activity,[1]; [4],1.05
same,IRF Lucia reporter activity,[1]; agonist: LPS (TLR4) 0.1 ug/mL,1.37
OCC1=CC(O)C2C=COC(OC3OC(CO)C(O)C(O)C3O)C12 (stereo unspecified),IRF Lucia reporter activity,[3]; [5],1.01
O=C(O)CCc1c[nH]c2ccccc12 (library stock concentration (final ~1000-fold dilution): 10 mM),IRF Lucia reporter activity,[1]; [4],0.921
same,IRF Lucia reporter activity,[1]; agonist: LPS (TLR4) 0.1 ug/mL,1.18
c1ccc2c(CCNc3ccc(Nc4ccncc4)cc3)c[nH]c2c1 (library stock concentration (final ~1000-fold dilution): 10 mM),IRF Lucia reporter activity,[1]; [4],0.706
same,IRF Lucia reporter activity,[1]; agonist: LPS (TLR4) 0.1 ug/mL,0.612
OCc1c[nH]c2ccccc12 (library stock concentration (final ~1000-fold dilution): 10 mM),IRF Lucia reporter activity,[1]; [4],0.803 and 0.565
same,IRF Lucia reporter activity,[1]; agonist: LPS (TLR4) 0.1 ug/mL,0.839 and 0.758
c1ccc2c(CCNc3ccc(Nc4ccncc4)cc3)c[nH]c2c1,IRF Lucia reporter activity,[3]; [5],2.97
OCc1c[nH]c2ccccc12,IRF Lucia reporter activity,[3]; [5],1.07 ± 0.022
CN1CC2c3ccccc3Oc3ccc(Cl)cc3C2C1.O=C(O)/C=C\C(=O)O (stereo unspecified),IRF Lucia reporter activity,[3]; [6],1.95
CN1CC2c3ccccc3Oc3ccc(Cl)cc3C2C1.O=C(O)/C=C\C(=O)O (stereo unspecified) (library stock concentration (final ~1000-fold dilution): 10 mM),IRF Lucia reporter activity,[2]; [4],0.746
same,IRF Lucia reporter activity,[2]; agonist: LPS (TLR4) 0.1 ug/mL,0.716
O=[N+]([O-])c1ccc(Sc2cccc[n+]2[O-])c2nonc12 (library stock concentration (final ~1000-fold dilution): 10 mM),IRF Lucia reporter activity,[2]; [4],0.262
same,IRF Lucia reporter activity,[2]; agonist: LPS (TLR4) 0.1 ug/mL,0.0128
C#CCN(C)CCCOc1ccc(Cl)cc1Cl.Cl (library stock concentration (final ~1000-fold dilution): 10 mM),IRF Lucia reporter activity,[1]; [4],1.06
same,IRF Lucia reporter activity,[1]; agonist: LPS (TLR4) 0.1 ug/mL,1.19
C#CCN(C)CCCOc1ccc(Cl)cc1Cl.Cl,IRF Lucia reporter activity,[3]; [5],1.12
O=C(Nc1cc(C(F)(F)F)cc(C(F)(F)F)c1)c1cc(Cl)ccc1O (library stock concentration (final ~1000-fold dilution): 10 mM),IRF Lucia reporter activity,[2]; [4],0.03 and 0.0207
same,IRF Lucia reporter activity,[2]; agonist: LPS (TLR4) 0.1 ug/mL,3.59 and 3.92
O=C(Nc1ccc([N+](=O)[O-])cc1Cl)c1cc(Cl)ccc1O,IRF Lucia reporter activity,[3]; [5],0.899
O=C(Nc1cc(C(F)(F)F)ccc1N1CCCCC1)c1ccncc1 (library stock concentration (final ~1000-fold dilution): 10 mM),IRF Lucia reporter activity,[1]; [4],1.05
same,IRF Lucia reporter activity,[1]; agonist: LPS (TLR4) 0.1 ug/mL,0.874
O=C(Nc1cc(C(F)(F)F)ccc1N1CCCCC1)c1ccncc1,IRF Lucia reporter activity,[3]; [5],1.18
O=C(Nc1ccc([N+](=O)[O-])cc1Cl)c1cc(Cl)ccc1O (library stock concentration (final ~1000-fold dilution): 10 mM),IRF Lucia reporter activity,[1]; [4],0.354
same,IRF Lucia reporter activity,[1]; agonist: LPS (TLR4) 0.1 ug/mL,2.53
CC12C=CC(=O)NC1CCC1C2CCC2(C)C(C(=O)Nc3cc(C(F)(F)F)ccc3C(F)(F)F)CCC12 (stereo unspecified) (library stock concentration (final ~1000-fold dilution): 10 mM),IRF Lucia reporter activity,[1]; [4],1.22
same,IRF Lucia reporter activity,[1]; agonist: LPS (TLR4) 0.1 ug/mL,1.38
CC(ONC(=O)c1cc(C(F)(F)F)cc(C(F)(F)F)c1)C(=O)Nc1ccc(Cl)cc1 (stereo unspecified) (library stock concentration (final ~1000-fold dilution): 10 mM),IRF Lucia reporter activity,[1]; [4],0.52
same,IRF Lucia reporter activity,[1]; agonist: LPS (TLR4) 0.1 ug/mL,0.52
CC12C=CC(=O)NC1CCC1C2CCC2(C)C(C(=O)Nc3cc(C(F)(F)F)ccc3C(F)(F)F)CCC12 (stereo unspecified),IRF Lucia reporter activity,[3]; [5],1.08
O=C(Nc1cc(C(F)(F)F)cc(C(F)(F)F)c1)c1cc(Cl)ccc1O,IRF Lucia reporter activity,[3]; [6],3.54 ± 1.7
O=C(Nc1cc(C(F)(F)F)ccc1C(F)(F)F)c1cc(Br)ccc1O (library stock concentration (final ~1000-fold dilution): 10 mM),IRF Lucia reporter activity,[2]; [4],0.0368
same,IRF Lucia reporter activity,[2]; agonist: LPS (TLR4) 0.1 ug/mL,4.46
CC1CC(C(=O)O)C2CCC3(C)C(=CCC4C5(C)CCC(O)C(C)(C)C5CCC43C)C2C1C (stereo unspecified) (library stock concentration (final ~1000-fold dilution): 10 mM),IRF Lucia reporter activity,[1]; [4],0.973
same,IRF Lucia reporter activity,[1]; agonist: LPS (TLR4) 0.1 ug/mL,1.12
CC1CC(C(=O)O)C2CCC3(C)C(=CCC4C5(C)CCC(O)C(C)(C)C5CCC43C)C2C1C (stereo unspecified),IRF Lucia reporter activity,[3]; [5],1.06

# — the supplement of paper PMC10037445
